Reference: PubChem BioAssay (EPA / NIEHS)
Where “and” joins values, the source holds several entries; their conditions need not be identical. Equal values may be shown once. Calls of active or inactive are those of the source. Rule for the calls: active = hit-call score of the fitted dose curve at least 0.9, where 1 is the maximum; inactive = score below 0.9.

read-out: CD69, CD69 (gene 969); assay: BSK_SAg_CD69: BioMAP Diversity Plus: SAg Assay for CD69 Biomarker Activity (AID 2283089); details: primary human HUVEC with PBMC; actives raise or lower the signal
Protocol: BSK_SAg is a cell-based, multiplexed-readout assay that uses umbilical vein endothelium and peripheral blood mononuclear cells, a human vascular primary cell co-culture, with measurements taken at 24 hours after chemical dosing in a 96-well plate.BSK_SAg_CD69 is one of 10 assay component(s) measured or calculated from the BSK_SAg assay. It is designed to make measurements of enzyme-linked immunosorbent assay, a form of binding reporter, as detected with fluorescence intensity signals by Enzyme-linked immunosorbent assay technology.Data from the assay component BSK_SAg_CD69 was analyzed into 1 assay endpoint. This assay endpoint, BSK_SAg_CD69, was analyzed with bidirectional fitting relative to DMSO as the negative control and baseline of activity. Using a type of binding reporter, gain or loss-of-signal activity can be used to understand changes in the signaling as they relate to the gene CD69. Furthermore, this assay endpoint can be referred to as a primary readout, because this assay has produced multiple assay endpoints where this one serves a signaling function. To generalize the intended target to other relatable targets, this assay endpoint is annotated to the cytokine intended target family, where the subfamily is inflammatory factor.
The levels of cell surface (or secreted, indicated by the prefix "s") biomarker endpoints were measured by ELISA. Overt cytotoxicity to cells in confluent adherent cultures (all systems other than the BT system) was assessed by measuring total protein levels using sulforhodamine B (SRB) staining in parallel cultures at the time of biomarker measurements, indicated as SRB endpoints. For proliferation assays for adherent cell types, individual cell types are cultured at sub-confluence and relative cell numbers quantified by SRB staining at time points optimized for each system (48 h: 3C and CASM3C systems; 72 h: BT and HDF3CGF systems; 96 h: SAg system). SRB was performed by staining cells with 0.1% SRB after fixation with 10% TCA and reading wells at 560 nm.Viability and proliferation of PBMC (T cells) was quantified by Alamar Blue reduction for the SAg and BT systems. For PBMC viability (referred to as PBMC Cytotoxicity within the assay endpoint names), cells were plated (75,000/well in a 96-well plate) and then chemical samples added for 1 h before addition of activators, SEB and TSST-1 (20 ng/mL final concentration each). Cells were incubated for 90 h. Then, Alamar Blue (20 uL/well) (Invitrogen, Cat DAL1100) was added for 6 h, and the plates were read with a fluorescence microplate reader at 546/580 nm (excitation/emission). For PBMC proliferation, cells were plated and activated as above but incubated for only 16 h prior to addition of Alamar Blue. Plates were read after 6 h.

Row | SMILES | AC50 | outcome
1 | Cc1[nH]nc2c1N=C(c1ccccc1Cl)c1cc([N+](=O)[O-])ccc1N2 | 3.81 µM (active) | –
2 | O=S(=O)(O)C(F)(F)C(F)(F)C(F)(F)C(F)(F)C(F)(F)C(F)(F)C(F)(F)C(F)(F)C(F)(F)C(F)(F)F | – | inactive
3 | CN(Cc1cnc2nc(N)nc(N)c2n1)c1ccc(C(=O)N[C@@H](CCC(=O)O)C(=O)O)cc1 | – | inactive
4 | CCOC(=O)CN[C@@H](C(=O)N1CC[C@H]1C(=O)NCc1ccc(/C(N)=N/O)cc1)C1CCCCC1 | – | inactive
5 | CCCCCCCCCCCC | – | inactive
6 | C[C@]12CC[C@@H]3c4ccc(O)cc4CC[C@H]3[C@@H]1C[C@@H](O)[C@@H]2O | – | inactive
7 | CCC(C)c1ccccc1O (stereo not given) | – | inactive
8 | O=C(CCCN1CCC(O)(c2ccc(Cl)cc2)CC1)c1ccc(F)cc1 | – | inactive
9 | O=P(O)(O)CCC(F)(F)C(F)(F)C(F)(F)C(F)(F)C(F)(F)C(F)(F)F | – | inactive
10 | COCN(COC)c1nc(N(COC)COC)nc(N(COC)COC)n1 | – | inactive
11 | COC1=CC(=O)C[C@@H](C)[C@]12Oc1c(Cl)c(OC)cc(OC)c1C2=O | – | inactive
12 | CC(=O)Nc1ccc(O)cc1 | – | inactive
13 | Oc1c(Cl)cc(Cl)cc1Sc1cc(Cl)cc(Cl)c1O | 13.2 µM (active) and 16.2 µM (active) | –
14 | O=C(O)CCC(F)(F)C(F)(F)C(F)(F)C(F)(F)C(F)(F)F | – | inactive
15 | CN(CCO)S(=O)(=O)C(F)(F)C(F)(F)C(F)(F)C(F)(F)C(F)(F)C(F)(F)C(F)(F)C(F)(F)F | – | inactive
16 | CN(C)c1ccc(C(=C2C=CC(=[N+](C)C)C=C2)c2ccccc2)cc1 | 0.00338 µM (active) | –
17 | Cc1ccc(C(=O)c2ccccc2)cc1 | – | inactive
18 | C=CC(=C)CC/C=C(\C)CCC=C(C)C | – | inactive
19 | CC[N+](CC)(CC)Cc1ccccc1 | – | inactive
20 | NC(=NCCCCCCN=C(N)/N=C(\N)Nc1ccc(Cl)cc1)/N=C(\N)Nc1ccc(Cl)cc1 | 7.57 µM (active) | –

Row | SMILES | AC50 | outcome
21 | CC1=NN(c2ccccc2)C(=O)C1 | – | inactive
22 | COc1cc(OC)nc(NC(=O)NS(=O)(=O)Nc2ccccc2C(=O)N(C)C)n1 | – | inactive
23 | CS(=O)(=O)c1ccc([C@@H](CC2CCCC2)C(=O)Nc2cnccn2)cc1Cl | – | inactive
24 | O=C1OC2(c3ccccc31)c1cc(I)c(O)c(I)c1Oc1c2cc(I)c(O)c1I | 10.5 µM (active) | –
25 | CCCCCc1ccc(O)cc1 | 30.9 µM (active) | –
26 | CCCCCCCCCCCCCCC | – | inactive
27 | C=CC(=O)OCCC(F)(F)C(F)(F)C(F)(F)C(F)(F)C(F)(F)C(F)(F)C(F)(F)C(F)(F)F | – | inactive
28 | O=C1NS(=O)(=O)c2ccccc21 | – | inactive
29 | CCCCCCCCCCCCCCCCCC[N+](C)(C)Cc1ccccc1 | 2.73 µM (active) | –
30 | COc1cccc(O)c1 | – | inactive
31 | Cc1ccc(N=Nc2c(O)ccc3ccccc23)c(C)c1 | – | inactive
32 | O=P(O)(O)CCC(F)(F)C(F)(F)C(F)(F)C(F)(F)C(F)(F)C(F)(F)C(F)(F)C(F)(F)F | – | inactive
33 | Oc1cc2ccccc2cc1O | – | inactive
34 | O=C(c1ccccc1)c1ccccc1 | – | inactive
35 | CCCCCCCCCCCCOS(=O)(=O)O | – | inactive
36 | CC(C)(C)c1ccc(O)c(O)c1 | 20 µM (active) | –
37 | CN(C)CCOC(c1ccccc1)c1ccccc1 | – | inactive
38 | C=CC(C)(CCC=C(C)C)OC(C)=O (stereo not given) | – | inactive
39 | Clc1ccc(Nc2nnc(Cc3ccncc3)c3ccccc23)cc1 | – | inactive
40 | N=C(N)c1ccc(OCCCCCOc2ccc(C(=N)N)cc2)cc1 | 1.21 µM (active) | –
